BAZ2B inh = qHTS Assay for Inhibitors of BAZ2B. AID 504333, 2011. Bromodomain adjacent to zinc finger domain protein 2B (Homo sapiens), Q9UIF8. AlphaScreen BAZ2B-H3K14Ac peptide displacement. 4.4% of 360,000 active. Potency, µM (highest dose often 114 µM), inactives show at the highest dose activity change, negative = inhibition, hits mostly inhibitors; also: % is scaled to controls: 0 for no effect and ±100 for the full control effect; nearly all actives have a fitted effect of over 60% in size
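Protein-peptide AlphaScreen: BAZ2B 50 nM, b-H3K14Ac 50 nM, 1x PBS pH 7.4 + 0.01% Tween-20. Preincubation 30 min RT; cpd 30 min RT (top 110 uM); beads 20 min RT, light-protected.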
G9a block = qHTS Assay for Inhibitors of Histone Lysine Methyltransferase G9a. Histone-lysine N-methyltransferase EHMT2 (Homo sapiens), Q96KQ7. G9a H3K9 monomethylation, AlphaScreen, 2 h. Potency, µM (series often up to 102 µM), without a hit: top-dose activity, negative = inhibition, most hits filed as inhibitors. 8.8% of 350,000 active. AID 504332, 2011; also: % is scaled to controls: 0 for no effect and ±100 for the full control effect; nearly all actives have a fitted effect of over 75% in size
Target sequence (Q96KQ7 913-1193 limits assumed): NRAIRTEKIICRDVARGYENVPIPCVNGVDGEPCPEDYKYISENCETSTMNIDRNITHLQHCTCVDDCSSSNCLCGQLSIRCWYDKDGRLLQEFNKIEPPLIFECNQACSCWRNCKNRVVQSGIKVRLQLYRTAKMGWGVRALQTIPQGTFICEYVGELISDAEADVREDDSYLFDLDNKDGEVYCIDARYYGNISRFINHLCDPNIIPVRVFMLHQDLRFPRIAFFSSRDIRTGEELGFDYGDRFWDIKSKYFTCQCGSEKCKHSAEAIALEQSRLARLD
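G9a (20 nM) preincubated 15 min RT with compounds, then 500 nM biotinylated H3K9 peptide and 20 uM SAM added; 2 h RT reaction. Monomethyl-H3K9 product detected by AlphaScreen with anti-H3K9me1 antibody, streptavidin donor and anti-rabbit IgG acceptor beads.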
L3MBTL1 inh = qHTS Assay for the Inhibitors of L3MBTL1; AlphaScreen L3MBTL1–H3K9me1 peptide binding; Potency, µM (titrated, usually from 57.1 µM), for inactives: top-dose activity, negative = inhibition, most hits filed as inhibitors; 0.66% of 230,000 active; Lethal(3)malignant brain tumor-like protein 1 (Homo sapiens), Q9Y468; also: % is scaled to controls: 0 for no effect and ±100 for the full control effect; nearly all actives have a fitted effect of over 60% in size
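L3MBTL1 50 nM + b-AHA-H3(1-15)K9me1 75 nM, 30 min RT; compound added, 30 min RT; streptavidin donor/Ni-chelate acceptor beads 10 ug/mL each final, 30 min RT dark; AlphaScreen read.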
Sfp inh = qHTS Assay for Inhibitors of Bacillus subtilis Sfp phosphopantetheinyl transferase (PPTase); 4'-phosphopantetheinyl transferase ffp (Bacillus subtilis), Q9F4F7; Biochemical Sfp PPTase activity, qHTS; Potency, µM, inactives show largest response in the series, negative = inhibition, actives largely listed as inhibitors; 3.5% of 310,000 active;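 also: the enzyme is Sfp with the accession as filed and its product quenches rhodamine fluorescence; 0% = enzyme reaction without inhibitor and -100% = no enzyme wells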
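Sfp 15 nM + cpd, 15 min RT; start w/ rhodamine-CoA 5 uM, BHQ-2-YbbR 12.5 uM (final); 50 mM Hepes pH 7.6, 10 mM MgCl2, 0.01% NP-40, 0.01% BSA; read 525/598 nm at 0 and 30 min.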
HP1b chromo inh = HTS for Inhibitors of HP1-beta Chromodomain Interactions with Methylated Histone Tails | AID 540317, 2011 | AlphaScreen HP1-beta / biotin-H3K9me3 peptide binding | Potency, µM (highest dose often 114 µM), without a hit: at the highest dose activity change, negative = inhibition, usual class: inhibitors | 0.56% of 390,000 active; also: nearly all actives have a fitted effect of over 70% in size
Target sequence (P83916 whole entry, looked up): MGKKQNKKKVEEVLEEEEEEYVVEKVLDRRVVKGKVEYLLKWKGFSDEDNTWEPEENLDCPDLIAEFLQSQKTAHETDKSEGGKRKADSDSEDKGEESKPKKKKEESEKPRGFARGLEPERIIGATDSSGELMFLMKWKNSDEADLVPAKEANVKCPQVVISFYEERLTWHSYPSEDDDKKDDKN
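AlphaScreen: HP1-beta (50 nM) preformed 30 min with biotin-H3(1-18)K9me3 peptide (50 nM) in PBS pH 7.4, 0.01% Tween-20. Compound added for 30 min at RT, then streptavidin donor/nickel chelate acceptor beads (10 ug/mL) for 30 min.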
JMJD2A Tudor inh = qHTS Assay for Inhibitors of JMJD2A-Tudor Domain; Lysine-specific demethylase 4A (Homo sapiens), O75164; AlphaScreen JMJD2A-Tudor / H3K4me3 peptide binding; Potency, µM (titrated, usually from 114 µM), for the others: at the top dose activity change, negative = inhibition, actives largely listed as inhibitors; 4.4% of 390,000 active; AID 504339, 2011; also: % is scaled to controls: 0 for no effect and ±100 for the full control effect; nearly all actives have a fitted effect of over 50% in size
The depositor's hits bear a star; ? = inconclusive; . = no result given; [ ] = dose if it differs, or a comment. Most compounds without a hit are left out; they make up all but 12% or so of the library. Calls follow the shape of the dose curve; as a rule, active = well fitted curve in the direction sought with a large enough effect; inconclusive = small, poorly fitted or top-dose-only effect, or another doubt; inactive = no such curve, though single readings can be large; an effect the other way counts as inactive or inconclusive. Potency is read from the fitted curve at half-maximal effect.

SMILES | BAZ2B inh | G9a block | L3MBTL1 inh | Sfp inh | HP1b chromo inh | JMJD2A Tudor inh
CC1=C(C(=O)O)N2C(=O)C(NC(=O)c3c(F)cccc3F)C2SC1 (configuration not stated) | ? | 45µM* | 4% | . | 47% | -3%
O=C(O)c1cc(S(=O)(=O)Nc2ccc3oc(=O)sc3c2)ccc1O | ? | ? | ? | 40µM* | 24% | ?
Cc1cccc(C(=O)NCc2cn3cccc(C)c3n2)c1 | 3% | ? | . | . | 63% | -19%
CC[C@H](C)[C@H](NC(=O)CNC(=O)[C@H](CC(C)C)NC(=O)[C@H](CC(C)C)NC(=O)[C@H](CCC(N)=O)NC(=O)[C@H](CCC(N)=O)NC(=O)[C@H](CC(=O)O)NC(=O)[C@H](CCCCN)NC(=O)[C@H](CC(C)C)NC(=O)[C@H](Cc1ccc(O)cc1)NC(=O)[C@H](CCCNC(=N)N)NC(=O)[C@H](CCC(=O)O)NC(=O)[C@@H](NC(=O)[C@H](C)NC(=O)[C@H](CC(C)C)NC(=O)[C@@H](NC(=O)[C@@H](N)CCCNC(=N)N)[C@@H](C)CC)C(C)C)C(=O)N[C@@H](Cc1c[nH]c2ccccc12)C(=O)NCC(=O)N[C@@H](CS)C(=O)N[C@@H](CO)C(=O)O | . | . | . | -4% | . | .
Cc1ccc(-c2ccc(CCC(=O)O)n2-c2ccc(C(=O)O)cc2)cc1 | ? | 32µM* | . | 56µM* | 22% | -17%
CCN(CC(=O)Nc1c(F)cccc1F)C(=O)c1cc([N+](=O)[O-])ccc1N1CCCCC1 | -7% | 14µM* | 5% | . | 9% | -20%
c1cc(Nc2ncnc3sc4c(c23)CCC4)ccn1 | -1% | -22% | 1% | 10% | 13% | -16%
OC(COCc1ccco1)CN1CCN(C(c2ccccc2)c2ccccc2)CC1 (configuration not stated) | 35µM* | -159% | 0% | -20% | 28µM* | 1.3µM*
O=c1[nH]c(=S)[nH]c2nc[nH]c12 | . | . | . | . | 3%[57 µM] | ?
Cc1cc(N=Nc2ccc(Cl)cc2)cc(CN2CCOCC2)c1O | 10µM* | 7.9µM* | ? | -2% | 40µM* | 16µM*
COC(=O)C1=C(C(=O)OC)[C@@H]2Nc3ccccc3[C@@]23C[C@@H](C(=O)OC)N(S(=O)(=O)c2c(C)noc2C)C3=N1 | . | . | . | 4% | . | .
CS(=O)(=O)n1nc(-c2ccc(Cl)cc2)nc1N | -5% | . | 4% | 4% | -9% | -12%
S=C(NCC1CCCO1)N1CCN(c2nc(-c3ccc(Cl)cc3)cs2)CC1 (configuration not stated) | 35µM* | ? | -21% | 10% | ? | ?
COCCNC(=O)c1c(NC(=O)Cc2coc3cc(C)ccc23)sc2c1CCCC2 | -17% | -35%[59 µM] | . | . | 10% | -14%
Cc1ccc(C(=O)CSC2=C(C#N)C(c3ccco3)C3=C(CCCC3=O)N2)cc1 (configuration not stated) | ? | -6%[59 µM] | -5% | -23% | 20% | -31%
CCCNC(=O)OCc1cccnc1Sc1ccc(C)cc1 | 15% | 29% | -16% | 10% | 4% | 45µM*
CCc1ccc(N=C2NC(=O)/C(=C/c3cc(OC)c(OC)c(OC)c3)S2)cc1 | -1% | 27% | -4% | -12% | 30% | -32%
S=c1[nH]nc(Cc2ccc(Br)cc2)n1/N=C/c1ccc(Cl)cc1 | -35% | ? | -8%[11.4 µM] | 14µM* | ? | 79µM*
CCOC(=O)c1c(S(=O)(=O)N2CCCC(C(=O)N3CCN(c4cc(C)ccc4C)CC3)C2)c(C)n(C)c1C (configuration not stated) | -18% | -7%[59 µM] | . | . | -6% | ?
O=C(c1ccc2c(c1)N(Cc1ccccc1F)C(=O)c1ccccc1S2(=O)=O)N1CCC(Cc2ccccc2)CC1 | ? | -30%[59 µM] | . | . | 12% | -24%
CSc1ccc([C@H]2CN3CCC[C@H]3c3ccccc32)cc1 | . | ? | . | -12% | . | .
CCN(CC)c1ccc(N)cc1S(=O)(=O)Nc1ccccc1OC | ? | 2.5µM* | -7% | 11µM* | 11µM* | ?
COC(=O)c1scc(-c2ccc(C)cc2)c1S(=O)(=O)Nc1cc(Cl)ccc1C | -7% | -4%[59 µM] | . | . | -3% | -29%
COc1ccccc1CNC(=O)c1ccc(C)c(-n2cnc3cccnc32)c1 | -14% | -9%[59 µM] | . | . | 28% | 3%
Cc1cccc(C(=O)NC(=S)Nc2ccc(Cc3ccncc3)cc2)c1 | ? | 32µM* | -4% | -29% | -42% | ?
SMILES | BAZ2B inh | G9a block | L3MBTL1 inh | Sfp inh | HP1b chromo inh | JMJD2A Tudor inh
CC(C(=O)Nc1ccccc1C(=O)N1CCOCC1)N(c1ccc(Cl)cc1)S(C)(=O)=O (configuration not stated) | -14% | 4% | 5% | 7% | ? | 11µM*
C=CCn1c(SCC(=O)c2ccc(F)cc2)nnc1-c1ccc2c(c1)OCO2 | -13% | -8%[59 µM] | . | -4% | 37% | -21%
Cc1ccc(SSc2cc(C)ccc2N)c(N)c1 | 50µM* | ? | -1% | . | 14µM* | 7.9µM*
COc1ccc(OC)c(C2=NS(=O)(=O)N(C)C(C(=O)NCc3cccs3)=C2)c1 | -30% | -2% | . | 2% | -7% | 22µM*
Cc1cc(C)cc(C(=O)NC(=S)Nc2ccc(Cc3ccncc3)cc2)c1 | ? | 22µM* | 2% | -9% | ? | ?
CCN1C(=O)[C@H]2[C@H]3[C@H](O)[C@H](O)C/C(=N/NC(=O)OCc4ccc(OC)cc4)[C@H]3CC[C@@H]2C1=O | . | . | . | 1% | . | .
O=C(NCc1ccc(Cl)cc1Cl)c1ccc2nc[nH]c2c1 | ? | ? | -6% | -4% | 19% | -4%
Cc1cccc(OCCSc2nc(N)cc(N)n2)c1 | ? | . | -2% | 45µM* | -10% | -12%[11.4 µM]
S=C(Nc1ccc(Oc2ccccc2)cc1)NC1CCCCCC1 | -1% | 45µM* | -2% | -7% | -10% | -12%
COC(=O)c1cc2sc(Cl)cc2n1Cc1cc(C)ccc1C | 66% | 74%[59 µM] | . | . | 115% | 79%
CN1C2CCC1/C(=C/c1cccn1C)C(=O)/C2=C\c1cccn1C | 45µM* | ? | 4.5µM* | ? | ? | 45µM*
COc1ccc(CCC(C)Nc2ccccc2F)cc1 (configuration not stated) | 62% | 34%[59 µM] | 70% | -10% | 137% | 72%
C[C@@]12C=Cc3occc3[C@H]1CC[C@@]13C[C@@H](CC[C@H]12)[C@@](O)(CO)C3 | . | . | . | -17% | . | .
CC1(C)Cc2c(C#N)c(SCC(=O)c3ccccc3)nc(N3CCOCC3)c2CO1 | -31% | 22µM* | -5% | 14µM* | -7% | 63µM*
